This note sets out measurements from PubChem BioAssay.

One may read the inhibition as the drop in the measured response relative to a control, in per cent.

Unmarked numbers belong to inactive results. Active and inactive are the calls of the source. Cut-off read from the data, not from the text of the source, unless noted: active = inhibition above about 33%; inactive = the rest.

Assay [1] can be described thus: StAR promoter reporter inhibitors, counter-screen for LRH-1 inverse agonist project, cell-based, luminescence, high throughput (AID 651611; in the data active = inhibition above about 28%). Conditions: StAR promoter luciferase reporter counterscreen, at 3.6 µM, active compounds read high. On the technique in general: The purpose of a counterscreen is to sort out artefacts and off-target activity.
Assay [2] deals with Nuclear receptor subfamily 5 group A member 2 (Homo sapiens) (UniProt O00482). The experiment in a line: LRH-1 (NR5A2) inverse agonists, retest, confirmation, cell-based, luminescence (AID 651613; in the data active = inhibition above about 42%;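 note: HEK293T cells co-transfected with LRH-1 and StAR promoter luciferase reporter; 0% = vehicle wells and 100% = parental cells lacking receptor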). Conditions: cell-based LRH-1 luciferase reporter, inverse agonism; at 3.6 µM; active compounds read high. A general note: Reporter assays use an easily measured gene product as a stand-in for the process of interest.

In assay [3] the target is Steroidogenic factor 1 (Homo sapiens) (UniProt Q13285). The experiment in a line: SF1 (NR5A1) inverse agonists, counter-screen for LRH-1 inverse agonist project, cell-based, luminescence, high throughput (AID 651614; in the data active = inhibition above about 44%;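 note: cells cotransfected with StAR promoter reporter and SF1 expression vector; 0% = vehicle on cells with receptor and 100% = vehicle on cells lacking receptor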). Conditions: cell-based SF1 luciferase reporter, at 3.6 µM, active compounds read high.
Assay [4] in a line: VP16 transactivation reporter inhibitors, counter-screen for LRH-1 inverse agonist project, cell-based, luminescence, high throughput (AID 651615). Conditions: Gal4-VP16 luciferase reporter cells, at 3.6 µM, active compounds read high.
The subject of assay [5] is transactivating tegument protein VP16 (Human herpesvirus 1). The assay is described as follows: VP16 transactivation reporter inhibitors, counter-screen for SRC2 inhibitor project, cell-based, luminescence, single concentration (AID 652007; in the data active = inhibition above about 36%). Conditions: cell-based VP16 transactivation luciferase reporter, at 8.9 µM, active compounds read high.
For assay [6], the target named is Nuclear receptor coactivator 2 (Homo sapiens) (UniProt Q15596). The experiment in a line: SRC2 coactivator transcriptional activity inhibitors, confirmation, cell-based, luminescence, HEK293, triplicate (AID 652008;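 active = mean inhibition above 46.5%, the solvent-only control mean plus 3 SD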;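 note: 0% = DMSO-treated cells and 100% = Gossypol at 36 µM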). As to conditions: HEK293 GAL4-SRC2 luciferase reporter, at 8.9 µM, active compounds read high.
Nuclear receptor coactivator 2 (Homo sapiens), sequence (Q15596 whole entry, looked up, the tested form may be a part): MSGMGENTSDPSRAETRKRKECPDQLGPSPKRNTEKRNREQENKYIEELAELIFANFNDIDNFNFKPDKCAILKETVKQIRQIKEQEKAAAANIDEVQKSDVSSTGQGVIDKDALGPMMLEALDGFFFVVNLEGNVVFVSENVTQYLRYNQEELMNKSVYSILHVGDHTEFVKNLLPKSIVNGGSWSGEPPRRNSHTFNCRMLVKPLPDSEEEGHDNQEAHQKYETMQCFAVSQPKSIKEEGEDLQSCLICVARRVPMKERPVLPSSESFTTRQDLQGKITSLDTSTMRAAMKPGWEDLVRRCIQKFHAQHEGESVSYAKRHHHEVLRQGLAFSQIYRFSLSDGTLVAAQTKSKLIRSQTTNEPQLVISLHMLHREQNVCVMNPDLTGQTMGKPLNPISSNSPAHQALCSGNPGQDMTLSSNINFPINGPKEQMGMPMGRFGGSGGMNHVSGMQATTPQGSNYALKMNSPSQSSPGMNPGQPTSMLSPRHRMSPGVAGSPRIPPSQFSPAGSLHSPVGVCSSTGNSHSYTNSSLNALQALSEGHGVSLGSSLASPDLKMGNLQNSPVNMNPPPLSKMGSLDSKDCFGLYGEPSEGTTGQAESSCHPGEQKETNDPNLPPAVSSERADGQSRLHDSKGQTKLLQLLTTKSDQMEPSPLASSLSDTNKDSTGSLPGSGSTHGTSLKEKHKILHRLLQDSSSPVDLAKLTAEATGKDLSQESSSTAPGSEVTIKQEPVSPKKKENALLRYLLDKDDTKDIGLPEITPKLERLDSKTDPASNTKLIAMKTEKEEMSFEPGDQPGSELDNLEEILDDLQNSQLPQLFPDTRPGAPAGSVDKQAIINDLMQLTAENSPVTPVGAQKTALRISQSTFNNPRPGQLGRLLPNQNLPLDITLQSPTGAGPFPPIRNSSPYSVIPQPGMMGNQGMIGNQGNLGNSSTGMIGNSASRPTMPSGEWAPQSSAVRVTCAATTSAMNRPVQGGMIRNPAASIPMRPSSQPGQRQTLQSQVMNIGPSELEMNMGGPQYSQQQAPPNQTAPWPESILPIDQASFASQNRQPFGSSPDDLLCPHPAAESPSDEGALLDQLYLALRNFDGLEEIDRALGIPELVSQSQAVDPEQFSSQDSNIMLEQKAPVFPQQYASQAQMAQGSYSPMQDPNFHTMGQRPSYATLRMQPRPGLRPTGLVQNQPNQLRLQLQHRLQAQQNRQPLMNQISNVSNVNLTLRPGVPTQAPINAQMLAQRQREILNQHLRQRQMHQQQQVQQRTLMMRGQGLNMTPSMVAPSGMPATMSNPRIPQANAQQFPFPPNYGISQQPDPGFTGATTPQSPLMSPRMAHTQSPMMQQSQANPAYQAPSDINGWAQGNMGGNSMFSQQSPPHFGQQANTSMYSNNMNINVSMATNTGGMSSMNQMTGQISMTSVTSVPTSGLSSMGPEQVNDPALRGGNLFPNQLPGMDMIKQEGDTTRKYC

Steroidogenic factor 1 (Homo sapiens), sequence (Q13285 whole entry, looked up, the tested form may be a part): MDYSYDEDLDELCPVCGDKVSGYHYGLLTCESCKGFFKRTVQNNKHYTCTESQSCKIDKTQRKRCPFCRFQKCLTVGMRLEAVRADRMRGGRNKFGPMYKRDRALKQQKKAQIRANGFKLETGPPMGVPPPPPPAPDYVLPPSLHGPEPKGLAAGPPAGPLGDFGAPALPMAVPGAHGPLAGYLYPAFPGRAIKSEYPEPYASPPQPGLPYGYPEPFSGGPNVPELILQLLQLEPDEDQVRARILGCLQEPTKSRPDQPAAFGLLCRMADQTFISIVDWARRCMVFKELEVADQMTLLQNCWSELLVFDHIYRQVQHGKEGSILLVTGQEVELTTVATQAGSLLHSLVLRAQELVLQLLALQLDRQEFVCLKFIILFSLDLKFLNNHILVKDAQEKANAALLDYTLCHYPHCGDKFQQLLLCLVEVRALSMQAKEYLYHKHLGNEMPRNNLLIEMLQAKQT
Nuclear receptor subfamily 5 group A member 2 (Homo sapiens), sequence (O00482 whole entry, looked up): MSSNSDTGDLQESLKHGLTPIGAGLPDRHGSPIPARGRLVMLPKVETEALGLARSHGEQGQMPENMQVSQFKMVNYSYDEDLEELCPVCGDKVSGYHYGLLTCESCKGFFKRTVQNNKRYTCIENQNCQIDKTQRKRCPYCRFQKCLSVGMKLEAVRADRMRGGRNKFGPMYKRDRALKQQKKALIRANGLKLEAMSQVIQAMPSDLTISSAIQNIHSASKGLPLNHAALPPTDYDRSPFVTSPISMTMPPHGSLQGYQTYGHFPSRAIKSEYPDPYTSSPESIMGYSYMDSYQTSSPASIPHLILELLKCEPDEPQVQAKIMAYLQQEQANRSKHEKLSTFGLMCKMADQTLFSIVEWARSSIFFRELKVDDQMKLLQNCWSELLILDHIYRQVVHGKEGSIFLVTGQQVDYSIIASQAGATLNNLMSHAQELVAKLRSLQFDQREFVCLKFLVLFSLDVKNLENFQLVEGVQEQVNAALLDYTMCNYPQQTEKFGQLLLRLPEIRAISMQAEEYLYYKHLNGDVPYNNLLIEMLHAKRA

In the case of `O=C1Nc2ccccc2/C1=C/c1cnc[nH]1`, the inhibition in assay [1] was 14.6%; in assay [2] it was 14.2%; in assay [3], 40.8%; in assay [4], -10.7%.

Take `CC(C)N(C(=O)CCl)c1ccccc1`: the inhibition in assay [1] is 19.8%; in assay [2], 54.8% (active); in assay [3] it was 51.7% (active); in assay [4], -6.55%.

For `Cc1ccc(-n2nc(C)cc2NC(=O)COc2cc(C)cc3oc(=O)c4c(c23)CCC4)cc1`, the inhibition is 19.1% in assay [1], 60.3% (active) in assay [2], 61.2% (active) in assay [3] and -10.8% in assay [4].

For `N#Cc1ccc2nc(-c3ccc(CN4CCC(n5c(=O)[nH]c6ccccc65)CC4)cc3)c(-c3ccccc3)nc2c1`, the inhibition in assay [1] was 43.8% (active); in assay [2], 44% (active); in assay [3], 43.2% (active); in assay [4], 27.1%.

Take `COC(=O)COc1cc(C)cc2oc(=O)c3c(c12)CCCC3`: the inhibition was 3.14% in assay [1], 46.5% (active) in assay [2], 50.6% (active) in assay [3] and -11.3% in assay [4].

For `N#CCCn1cc(C(=O)Nc2ccccc2Br)c(-c2ccc([N+](=O)[O-])cc2)n1`, the inhibition in assay [1] was 18.4%; in assay [2], 61.5% (active); in assay [3], 51.6% (active); in assay [4] it was 1.09%.

Take `OC1(c2ccc(F)cc2)CC2CCC(C1)N2Cc1nnnn1C1CCCC1` (stereo not given): the inhibition in assay [1] is -7.67%; in assay [2], 46.8% (active); in assay [3] it was 50.3% (active); in assay [4], -0.39%.

Regarding `N#CCCn1cc(C(=O)Nc2ccc([N+](=O)[O-])cc2)c(-c2ccccc2)n1`, the inhibition in assay [1] is 7.58%; in assay [2], 35.3%; in assay [3], 41.5%; in assay [4], 15.5%.

`CC(=O)O[C@H]1C[C@@H]2OC3C=C(C)CCC3(C)[C@@]1(C)[C@@]21CO1` (stereo not given in full): the inhibition in assay [1] was 95.6% (active); in assay [2] it was 109% (active); in assay [3], 96.8% (active); in assay [4] it was 96.8% (active); in assay [5], 79.3% (active); in assay [6], 77.9% (active).

For `Cc1cc(S(=O)(=O)NC(C)C)ccc1OCC(=O)N1CCN(Cc2ccc3c(c2)OCO3)CC1`, the inhibition is 16.6% in assay [1], 52.9% (active) in assay [2], 40% in assay [3] and 19.5% in assay [4].

Turning to `CC12CCC(O)CC1CCC1C2CCC2(C)C(C3=CC(=O)OC3)C(O)CC12O` (stereo not given), the inhibition is 92.6% (active) in assay [1], 94.1% (active) in assay [2], 74.8% (active) in assay [3] and 41% (active) in assay [4].

Turning to `N#CCCn1cc(C(=O)Nc2ccccc2Cl)c(-c2ccc([N+](=O)[O-])cc2)n1`, the inhibition was 16.9% in assay [1], 57.2% (active) in assay [2], 59.8% (active) in assay [3] and -6.5% in assay [4].

With `C[C@@H]1O[C@@H](O[C@H]2C[C@@H](O)[C@]3(CO)[C@H]4[C@H](O)C[C@]5(C)[C@@H](C6COC(=O)C6)CC[C@]5(O)[C@@H]4CC[C@]3(O)C2)[C@H](O)[C@H](O)[C@H]1O` (stereo not given in full), the inhibition in assay [1] is 92.4% (active); in assay [2], 103% (active); in assay [3], 87.3% (active); in assay [4], 66.4% (active).

Consider `COc1ccc(NS(=O)(=O)c2ccc(OCC(=O)N3CCN(C)CC3)cc2)cc1Cl`, for which the inhibition in assay [1] was 2.1%; in assay [2] it was 48.2% (active); in assay [3] it was 34.7%; in assay [4], 3.62%.

Take `Cc1cc(OC(=O)c2ccco2)c2c3c(c(=O)oc2c1)CCCC3`: the inhibition is 7.67% in assay [1], 56% (active) in assay [2], 47.2% (active) in assay [3] and 20.2% in assay [4].

Turning to `CC1CCN(C(=O)CCl)CC1`, the inhibition in assay [1] is 21.1%; in assay [2], 58.2% (active); in assay [3] it was 57% (active); in assay [4], -7.83%.

On to `CCOC(=O)[C@]12Cc3cc(C)ccc3[C@H]1N(C1CCCCC1)C(=O)c1ccccc12`, for which the inhibition in assay [1] is 71.1% (active); in assay [2], 102% (active); in assay [3], 71.5% (active); in assay [4], 88.4% (active).

With `Cc1nn(Cc2ccccc2)c(C)c1C(=O)OCC(=O)Nc1ccccc1SCC#N`, the inhibition in assay [1] was -1.13%; in assay [2], 58.8% (active); in assay [3], 52.9% (active); in assay [4] it was 2%.

Turning to `COC1C(O)C(C)OC(OC2CCC3(C)C(CCC4C3C(O)CC3(C)C(C5=CC(=O)OC5)CCC43O)C2)C1O` (stereo not given), the inhibition in assay [1] is 97.3% (active); in assay [2], 110% (active); in assay [3], 98.8% (active); in assay [4] it was 91.1% (active); in assay [5], 57.6% (active); in assay [6], 22.7%.

As to `CN1C(=O)C(=Cc2ccc(N3CCCCCC3)cc2)C(=O)N(C)C1=O`, the inhibition in assay [1] was 9.79%; in assay [2], 57% (active); in assay [3], 48.1% (active); in assay [4] it was -4.85%.

With `NC(Cc1ccc(F)cc1)c1csc(Nc2ncccn2)n1` (stereo not given), the inhibition in assay [1] is 40.1% (active); in assay [2], 43.3% (active); in assay [3] it was 38.9%; in assay [4], 49.8% (active).

In the case of `CCOC(=O)[C@]12Cc3cc(Cl)ccc3[C@H]1N(C1CCCCC1)C(=O)c1ccccc12`, the inhibition is 80.2% (active) in assay [1], 107% (active) in assay [2], 89.1% (active) in assay [3] and 92.8% (active) in assay [4].

For `Cc1ccccc1-n1c(/C=C/c2ccccn2)nc2ccccc2c1=O`, the inhibition in assay [1] was 35.8% (active); in assay [2] it was 49.5% (active); in assay [3], 52% (active); in assay [4], 5.08%.

Regarding `COc1cc2c(cc1OC)[C@@H]1C(=O)c3ccc4c(c3O[C@@H]1CO2)C[C@H](C(C)C)O4`, the inhibition in assay [1] was 34.2% (active); in assay [2] it was 68.7% (active); in assay [3] it was 61.4% (active); in assay [4], 57.4% (active).
